Among the data in PubChem BioAssay (NCATS) are Potency and activity change, negative = cytotoxicity values, retold here.

Common to all, as to assay: Primary qHTS to identify gynecologic anti-cancer compounds using libraries of approved drugs and bioactive compounds (AID 1345084); note: nearly all actives have a fitted effect of over 55% in size
For assay [1], the system named is C33A. Particulars: Gynecologic cancer cell panel viability, ATPlite luminescence, 48 h; series mostly up to 57.5 µM. Put shortly: (§1)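 ATP-based viability (ATPlite), 1,000 cells/well, 16 h pre-incubation, 48 h compound at 37 C, 5% CO2, 15 min RT before read.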
Assay [2] relates to CAOV3. Particulars: Gynecologic cancer cell panel viability, ATPlite luminescence, 48 h; series mostly up to 57.5 µM. Put shortly:
as §1

Assay [3] concerns CASKI. Particulars: Gynecologic cancer cell panel viability, ATPlite luminescence, 48 h; series mostly up to 57.5 µM. Put shortly: as §1
Assay [4] has as its system Es-2. Particulars: Gynecologic cancer cell panel viability, ATPlite luminescence, 48 h; series mostly up to 57.5 µM. In a few lines:
as §1

For assay [5], the system named is HeLa. Particulars: Gynecologic cancer cell panel viability, ATPlite luminescence, 48 h; series mostly up to 57.5 µM. In a few lines: as §1
The subject of assay [6] is Hek293T. Particulars: Gynecologic cancer cell panel viability, ATPlite luminescence, 48 h, control line for the selectivity index; series mostly up to 57.5 µM. In a few lines:
as §1

The subject of assay [7] is JEG-3. Particulars: Gynecologic cancer cell panel viability, ATPlite luminescence, 48 h; series mostly up to 57.5 µM. Put shortly: as §1

Results filed as inconclusive are left out. Unmarked numbers belong to inactive results. Calls of active or inactive are those of the source. Calls come from the whole dose curve; as a rule, active = well fitted cell-killing curve with a large enough effect; inconclusive = small, poorly fitted or top-dose-only effect, or effect the other way; inactive = flat fitted curve, though single readings scatter.
% is set by controls: 0 for no effect and ±100 for the full control effect; potency is the fitted concentration of half-maximal effect.

On to `Cc1cc2c(cc1N1C(=O)c3cccc4c(CCCO)ccc(c34)C1=O)n(C)c(=O)n2C`, for which the Potency result in assay [1], in assay [2], in assay [3], in assay [4], in assay [5] and in assay [6] was “inactive” each time. Also, in assay [7], the Potency entry was “inactive”.

Turning to `CCC(=C(c1ccc(OCCN2CCCC2)cc1)c1ccc(OCCN2CCCC2)cc1)c1ccccc1`, the Potency entry in assay [1], in assay [2], in assay [3], in assay [4], in assay [5] and in assay [6] was “inactive” each time. Besides, in assay [7], the Potency entry is “inactive”.

As to `CCOC(=O)N1c2ccc(C(F)(F)F)cc2C(N(Cc2cc(C(F)(F)F)cc(C(F)(F)F)c2)C(=O)OC)CC1CC` (centres undefined), the Potency entry in assay [1], in assay [2], in assay [3], in assay [4], in assay [5] and in assay [6] was “inactive” each time. The Potency result in assay [7] was “inactive”.

As to `O=S1(=O)CCN(Cc2cc(NCC3CCOCC3)c3[nH]c(-c4ccccc4)cc3c2)CC1`, the Potency entry in assay [1], in assay [2], in assay [3], in assay [4], in assay [5] and in assay [6] was “inactive” in each case. For the same compound, in assay [7], the Potency entry is “inactive”.

Consider `Cc1[nH]c2ccccc2c1CCNCc1ccc(/C=C/C(=O)NO)cc1`, for which the Potency in assay [1] is 251 nM (active); in assay [2], 1000 nM (active); in assay [3], 447 nM (active); in assay [4], 355 nM (active); in assay [5], 126 nM (active); in assay [6], 1580 nM (active). Moreover, the Potency in assay [7] is 251 nM (active).

With `COc1cc(F)c(C(C)C)cc1-c1ccc(C(F)(F)F)cc1CN1C(=O)OC(c2cc(C(F)(F)F)cc(C(F)(F)F)c2)C1C` (centres undefined), the Potency entry in assay [1], in assay [2], in assay [3], in assay [4], in assay [5] and in assay [6] was “inactive” in each case. Moreover, the Potency result in assay [7] was “inactive”.

As for `O=C(C(Cc1cccc(C(F)(F)F)c1)NS(=O)(=O)c1cc(F)c2c(c1)CCNC2)N1CCCC1` (centres undefined), the Potency entry in assay [1], in assay [2], in assay [3], in assay [4], in assay [5] and in assay [6] was “inactive” each time. The Potency entry in assay [7] is “inactive”.

On to `Cc1ccc(C2(C(=O)N3CCC(n4nc(-c5ccccc5)oc4=O)CC3)CC2)cc1`, for which the Potency entry in assay [1], in assay [2], in assay [3], in assay [4], in assay [5] and in assay [6] was “inactive” each time. Moreover, the Potency entry in assay [7] was “inactive”.

With `COc1ccc2nccc(C(=O)CC[C@@H]3CCN(CC#Cc4cc(F)cc(F)c4F)C[C@@H]3C(=O)O)c2c1`, the Potency result in assay [1], in assay [2], in assay [3], in assay [4], in assay [5] and in assay [6] was “inactive” throughout. Further, in assay [7], the Potency result is “inactive”.

On to `Cn1c(SCC(=O)N2CCC[C@H]2C(=O)Nc2ccccc2-c2ccccc2)nc2ccccc21`, for which the Potency result in assay [1], in assay [2], in assay [3], in assay [4], in assay [5] and in assay [6] was “inactive” each time. Also, in assay [7], the Potency result was “inactive”.

Regarding `O=C(c1ccc(F)cc1)N1CCCC(c2nc(-c3ccc(F)cc3)no2)C1` (centres undefined), the Potency result in assay [1], in assay [2], in assay [3], in assay [4], in assay [5] and in assay [6] was “inactive” in each case. In addition, in assay [7], the Potency entry is “inactive”.

On to `COc1ccc(-c2c(C)nn3c(NCCN4CCOCC4)cc(C)nc23)cc1OC`, for which the Potency entry in assay [1], in assay [2], in assay [3], in assay [4], in assay [5] and in assay [6] was “inactive” throughout. Besides, the Potency entry in assay [7] was “inactive”.

As for `COc1ccc(C2(CNC(=O)c3ccc(NC(=O)c4ccco4)cc3)CCOCC2)cc1`, the Potency entry in assay [1], in assay [2], in assay [3], in assay [4], in assay [5] and in assay [6] was “inactive” throughout. The Potency result in assay [7] is “inactive”.

As to `O=C(NC1CCC1)c1ccc(C#Cc2cccc(F)c2)nc1`, the Potency entry in assay [1], in assay [2], in assay [3], in assay [4], in assay [5] and in assay [6] was “inactive” in each case. For the same compound, the Potency entry in assay [7] was “inactive”.

With `NC(N)=N/N=C/c1ccccc1Cl`, the Potency entry in assay [1], in assay [2], in assay [3], in assay [4], in assay [5] and in assay [6] was “inactive” each time. Moreover, the Potency result in assay [7] was “inactive”.

For the compound `COc1ccc(-n2c(SCCCN3C(=O)c4cccc5cccc(c45)C3=O)nnc2-c2ccncc2)cc1`, the Potency result in assay [1], in assay [2], in assay [3], in assay [4], in assay [5] and in assay [6] was “inactive” each time. In addition, the Potency entry in assay [7] was “inactive”.

Regarding `C/C=C/C=C/C=C/C(=O)O[C@@H]1C=C(CO)C(O)(C(=O)OC)[C@@]2(C)CCCC(C)(C)C12` (some centres undefined), the Potency result in assay [1], in assay [2], in assay [3], in assay [4], in assay [5] and in assay [6] was “inactive” each time. For the same compound, in assay [7], the Potency result was “inactive”.

Consider `C/C=C(/C=C(C)/C=C/C=C/C=C(\C)C(=O)C12OC1C(O)(CCO)NC2=O)C(=O)OC` (centres undefined), for which the Potency entry in assay [1], in assay [2], in assay [3], in assay [4], in assay [5] and in assay [6] was “inactive” in each case. In assay [7], the Potency result was “inactive”.

`COc1c(C)cc(NC(=O)c2nn(Cc3ccc(F)cc3)c3c2CN(C(=O)c2ccc[nH]2)C[C@]3(C)C(N)=O)cc1C`: the activity change, negative = cytotoxicity is 12.3% [at 11.6 µM] in assay [1]; -4.37% [at 11.6 µM] in assay [2]; -0.257% [at 11.6 µM] in assay [3]; 4.64% [at 11.6 µM] in assay [4]; -7.03% [at 11.6 µM] in assay [5]; 7.03% [at 11.6 µM] in assay [6]. The activity change, negative = cytotoxicity in assay [7] was 1.95% [at 11.6 µM].

Turning to `C/C=C(/C)C(=O)O[C@@H]1C[C@@H](OC(=O)CC(C)C)C2(C)C3C(=O)C=C(C)C2C3C1(C)C` (some centres undefined), the Potency result in assay [1], in assay [2], in assay [3], in assay [4], in assay [5] and in assay [6] was “inactive” in each case. Besides, the Potency entry in assay [7] was “inactive”.

As for `O=C(CSc1nc2ccccc2c(=O)n1-c1ccccc1)Nc1ccc2c(c1)CCC2`, the Potency result in assay [1], in assay [2], in assay [3], in assay [4], in assay [5] and in assay [6] was “inactive” in each case. The Potency entry in assay [7] is “inactive”.

Consider `C[C@H]1CC[C@@]2(OC1)O[C@H]1CC3[C@@H]4CC[C@@H]5C[C@@H](O[C@@H]6O[C@H](CO)[C@@H](O[C@@H]7O[C@@H](C)[C@H](O)[C@@H](O)[C@H]7O)[C@H](O)[C@H]6O[C@@H]6O[C@H](CO)[C@@H](O)[C@H](O)[C@H]6O)CC[C@]5(C)C4CC[C@]3(C)[C@H]1[C@@H]2C` (some centres undefined), for which the activity change, negative = cytotoxicity in assay [1] is -15.7% [at 11.6 µM]; in assay [2], -14.9% [at 11.6 µM]; in assay [3], 2.17% [at 11.6 µM]; in assay [4] it was 0.261% [at 11.6 µM]; in assay [5], 24.8% [at 11.6 µM]; in assay [6], -22.5% [at 11.6 µM]. In addition, the activity change, negative = cytotoxicity in assay [7] was 3.99% [at 11.6 µM].
